aSyn UTR act: Activators via SNCA 5'UTR binding, MLPCN. 7.1% of 300,000 active. activity score, % (tested at 7.5 µM), hits read low. alpha-synuclein 5'UTR reporter, activators screen; in the data active = activity score below about -60%
Numbers without * were called inactive. Only a sample is shown.

Screening O=C(Nc1nc2c(s1)CCCC2=O)c1cnccn1 returned aSyn UTR act -88*.
For Cc1ccc(NC(=O)/C(C#N)=C(\N)C(Cl)(Cl)Cl)nc1 the results were aSyn UTR act -68*.
`O=C(Nc1ccc(CN2CCOCC2)cc1)c1ccc(Cl)cc1Cl` gave aSyn UTR act -96*.
O=C(Cc1ccccc1F)Nc1ccccc1-c1ccccc1 was read as aSyn UTR act -85*.
`CC(=O)Nc1ccc(-c2cn3c(n2)SCC3)cc1` gave aSyn UTR act -83*.
O=C(CCCc1ccccc1)Nc1ccc(Br)cc1F was read as aSyn UTR act -71*.
For Cc1cc(O)c(C(=O)/C=C/c2ccc(Cl)cc2)c(=O)o1 the results were aSyn UTR act -172*.
Screening Cc1noc(N)c1C(=O)Nc1ccc(C(C)(C)C)cc1 returned aSyn UTR act -106*.
For COCCN(C(=O)c1ccco1)c1nnc(-c2ccc(F)cc2)s1 the results were aSyn UTR act -92*.
`C/C(=N/NS(=O)(=O)c1ccc(F)cc1)c1ccc(NC(=O)c2ccc(C)o2)cc1` gave aSyn UTR act -72*.
Screening O=[N+]([O-])c1ccc(C23CC4CC(CC(O)(C4)C2)C3)cc1 returned aSyn UTR act -87*.
O=C(Nc1cc(Br)ccc1O)c1cc(-c2cccs2)on1 was read as aSyn UTR act -147*.
COc1cc2ccccc2cc1C(=O)Nc1sc2c(c1C(N)=O)CCN(C(C)C)C2 was read as aSyn UTR act 102.
Screening Cc1ccc(O)c(NC(=O)c2ccc3c(c2)C(=O)N(CC(C)C)C3=O)c1 returned aSyn UTR act -112*.
Screening CC(/C=N/NC(=O)Cc1cccn1C)=C\c1ccco1 returned aSyn UTR act -69*.
For Cc1cccc(-c2nnc(-c3ccccc3)o2)c1 the results were aSyn UTR act -127*.
Screening CN(/N=C/C=C/c1ccccc1)c1cc(=O)n(C)c(=O)[nH]1 returned aSyn UTR act -65*.
Screening COc1cc(OC)c(NC(=O)c2cccc(F)c2)cc1Cl returned aSyn UTR act -64*.
Screening CSc1ccc(-c2sc(Nc3ccccc3)n[n+]2-c2ccccc2)cc1 returned aSyn UTR act -98*.
`N/C(=N\OC(=O)c1ccc2c(c1)OCO2)c1ccc([N+](=O)[O-])cc1` gave aSyn UTR act -128*.
Screening COc1cccc(/C=N/NC(=O)c2c(-c3ccccc3)noc2C)c1O returned aSyn UTR act 58.
CCOc1cccc2cc(-c3csc(NC(=O)CCC(=O)NCCCN4CCC(C)CC4)n3)c(=O)oc12 was read as aSyn UTR act -76*.
For Cc1nn(C)c(Sc2ccccc2N)c1[N+](=O)[O-] the results were aSyn UTR act -69*.
For CC1(C)CC(=O)c2ccc(OCc3ccc([N+](=O)[O-])cc3)cc2O1 the results were aSyn UTR act -151*.
For N#Cc1ccc(-c2cccs2)nc1SCc1cccnc1 the results were aSyn UTR act 90.
For O=C(N/N=C/C(Cl)=C/c1ccccc1)c1ccccc1F the results were aSyn UTR act -192*.
Screening COc1ccc(CN=C2Nc3ccccc3CS2)cc1 returned aSyn UTR act -85*.
Screening CC(C)(C)C(=O)Cn1ncc(N2CCCC2)c(Br)c1=O returned aSyn UTR act -72*.
Screening Fc1ccc(-c2nnc(SCc3cccnc3)o2)cc1 returned aSyn UTR act -76*.
Cn1c(=O)c(C(=O)Nc2ncccc2O)c(O)c2ccccc21 was read as aSyn UTR act -147*.
For Cc1ccccc1CSc1ccc(-c2ccc3c(c2)OCO3)nn1 the results were aSyn UTR act -83*.
O=C(CSC(=S)N1CCOCC1)c1cc2ccccc2oc1=O was read as aSyn UTR act -63*.
For COc1cccc(C(=O)CSc2nnnn2C2CCCCC2)c1 the results were aSyn UTR act -74*.
COCCCNC(=O)C1CCN(C(=O)c2oc3cc4sc(N(C)C)nc4cc3c2C)CC1 was read as aSyn UTR act -93*.
For C=CCOc1c(CNc2cccc(C(=O)O)c2)cccc1OC the results were aSyn UTR act -78*.
`CSc1nc2ccc(NC(=O)c3cc4ccccc4o3)cc2s1` gave aSyn UTR act -126*.
Screening Cc1cc(C(=O)COC(=O)c2ccc([N+](=O)[O-])o2)c(C)n1CC1CCCO1 (stereo not drawn) returned aSyn UTR act -128*.
COc1ccc(OC)c(Nc2cc(C)nc3ccc(C)cc23)c1 was read as aSyn UTR act 63.
Screening O=C(NCc1ccco1)Nc1ccc(Br)cc1Cl returned aSyn UTR act -170*.
Screening O=C(Nc1ccc2c(c1)OCO2)Nc1ccccc1F returned aSyn UTR act -136*.
For O=C(c1ccccc1)c1cc(-c2ccccc2)on1 the results were aSyn UTR act -108*.
COc1cccc(/C=N/Nc2ccc([N+](=O)[O-])cn2)c1O was read as aSyn UTR act 102.
Screening Nc1nc(-c2nc3ccccc3[nH]2)cs1 returned aSyn UTR act -86*.
For Cc1cc(C(=O)COC(=O)c2ccc(Br)o2)c(C)n1C the results were aSyn UTR act -112*.
`Cc1cccc(-n2ncc3c(NCc4ccco4)ncnc32)c1` gave aSyn UTR act -549*.
Screening O=C(OCn1ncc(Br)c(Br)c1=O)c1c(F)cccc1F returned aSyn UTR act 61.
Screening COc1cccc(N(C(=O)c2nc3nccc(C)n3n2)c2nc3ccccc3s2)c1 returned aSyn UTR act -185*.
Screening Clc1ccc2nc(N3CCCCC3)[nH]c2c1 returned aSyn UTR act -123*.
`Cc1ccc(N2C(=O)NC3(CCCCC3)C2=O)cc1` gave aSyn UTR act -64*.
`Oc1ccccc1C1=Nc2nc3ccccc3n2C(c2ccccc2)C1` (stereo not drawn) gave aSyn UTR act -214*.
CN(C)c1ccc(/C=N/Nc2cccc(C(=O)O)c2)cc1 was read as aSyn UTR act 77.
For C/C(Cc1ccccc1)=N\NC(=O)c1ccccn1 the results were aSyn UTR act -67*.
CCC(=O)Nc1nc2ccc3nc(C)sc3c2s1 was read as aSyn UTR act -151*.
For Cc1ccc(C(=O)NC(=S)NCC2CCCO2)cc1 (stereo not drawn) the results were aSyn UTR act -147*.
For C(=C\c1nc(N2CCCC2)c2ccccc2n1)/c1ccccc1 the results were aSyn UTR act -106*.
For O=C(Nc1cccc([N+](=O)[O-])c1)c1ccc(CN2CCOCC2)cc1 the results were aSyn UTR act -124*.
`CCCCNC(=O)c1cc(-c2ccc3c(c2)OCO3)on1` gave aSyn UTR act -66*.
`O=C1C(Cl)=C(NCC2CCCO2)C(=O)N1CCc1ccccc1` (stereo not drawn) gave aSyn UTR act -183*.
COc1cc(-c2cc3nc4ccccc4n3c(N)c2C#N)cc(OC)c1OC was read as aSyn UTR act 45.
`CCCN1C/C(=C/c2ccc3c(c2)OCO3)C(=O)/C(=C/c2ccc3c(c2)OCO3)C1` gave aSyn UTR act -105*.

Compound activity as filed in PubChem BioAssay.
